From PubChem BioAssay come the findings set out here.

A number with no mark means an inactive call.

The experiment is described as follows: MM1S myeloma cell viability, profiling panel, resazurin fluorescence, basal, 24 h, PK04 Diversity Set (AID 1174).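 Note: MM1S multiple myeloma cell line; test concentration not given here.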 The following applies: higher = more signal, called active from +8 up or from −8 down.
As to `C=CCN1C(=O)[C@@]2(O[C@@H](CCO)[C@H]([Si](C)(C)c3ccc(OC)cc3)[C@H]2C)c2cc(NC(=O)[C@H](C)O)ccc21`, the z-score is -2.15.
With `COC(=O)[C@@]1(Cc2ccc(OC)cc2)[C@H]2c3cc(C(=O)N4CCCC4)n(CCF)c3C[C@H]2CN1C(=O)c1ccccc1`, the z-score was -2.21.
In the case of `O=C1N(Cc2ccccc2)c2ccccc2[C@H]2OC(c3ccc(OCCCO)cc3)=N[C@@]12CCS(=O)(=O)c1ccccc1`, the z-score was -0.56.
Take `CC(=O)NCCCC[C@@H]1NC(=O)[C@@H]2C[C@H](C(=O)NCCCC[N+](C)(C)C)[C@H](c3cccc(OCCO)c3)N2C1=O`: the z-score is -1.56.
In the case of `COCCCNC(=O)[C@@]1(Cc2ccccc2I)c2ccccc2C(=O)N(Cc2ccccc2Cl)[C@H]1c1ccc(CO)cc1` it was 1.59.
In the case of `COCCCNC(=O)[C@@]1(Cc2ccccc2CN=[N+]=[N-])N=C(c2ccc(OCCCO)cc2)O[C@H]1c1ccccc1N=[N+]=[N-]` it was -1.18; in that of `NCCCCCCNC(=O)[C@H]1C[C@H]2C(=O)N3CCC[C@H]3C(=O)N2[C@H]1c1ccc(O)cc1`, -0.431; in that of `C=C(/C(=C/C[C@@H](OC(=O)c1ccncc1)c1cccc(OCCO)c1)c1cc(C(=O)OC)ccc1OC)C(C)C`, -0.261.
As for `CN1C(=O)C2C=CC(C(O)COCc3ccccc3)N(Nc3ccccc3)C2C1=O` (stereo not given), the z-score was -0.825.
Turning to `C=C[C@@H](O)[C@H]1CC(c2ccccc2)=NO1`, the z-score was 0.325.
The result for `COC(=O)[C@@]1(Cc2ccc(OC)cc2)[C@H]2c3cc(C(=O)N(C)C)n(CCF)c3C[C@H]2CN1C(=O)c1ccccc1` reads -0.386.
For the molecule `C=CCC(OC(C)=O)[C@@H]1[C@@H](N(Cc2ccc(-c3cccc(C(F)(F)F)c3)o2)C(=O)c2cccc3ccccc23)c2cc(OCCCO)ccc2N1C(=O)c1ccc(-c2ccccc2)cc1` (stereo not given in full), the z-score was -1.1.
For the molecule `COc1cc(NN2C(C(O)c3ccc(I)cc3)C=CC3C(=O)N(C)C(=O)C32)cc(OC)c1OC` (stereo not given), the z-score was -0.297.
Take `C=CCC(OC(C)=O)[C@@H]1[C@@H](N(Cc2cccc3ccccc23)C(=O)Cc2ccc(F)cc2)c2cc(OCCCO)ccc2N1C(=O)Cc1ccc(OC)cc1` (stereo not given in full): the z-score is 0.738.
In the case of `C=CCOC(=O)[C@@H]1[C@H]2C(=O)O[C@H](c3ccccc3)[C@H](c3ccccc3)N2[C@H](c2ccc(OCCOC(=O)[C@H]3C[C@H]4C(=O)N[C@@H](Cc5ccccc5)C(=O)N4[C@H]3c3cccc(OCCO)c3)cc2)[C@@]12C(=O)Nc1ccc(I)cc12`, the z-score was -1.94.
With `CC(C)c1ccc(NN2C(C(O)c3cccs3)C=CC3C(=O)N(c4ccccc4)C(=O)C32)cc1` (stereo not given), the z-score was -1.73.
`CC1CC/C=C\[C@H]2OC34C=CCN(Cc5ccccc5)C(=O)[C@H]3N(CCO)C(=O)[C@@H]4C2C(=O)O1` (stereo not given in full): the z-score is 0.32.
For the molecule `COCCOC(=O)N1C(=O)[C@@]2(c3cc(C#CC4(O)CCCCCC4)ccc31)[C@H](C(=O)N1CCc3cc(OC)c(OC)cc3C1)[C@H]1C(=O)O[C@H](c3ccccc3)[C@H](c3ccccc3)N1[C@@H]2c1ccccc1OCCO`, the z-score is 0.162.
The result for `COc1ccc([Si](C)(C)[C@H]2[C@H](CC(=O)N3CCC[C@H]3CO)O[C@@]3(C(=O)N(Cc4ccc(N5C(=O)c6cccc7cccc5c67)cc4)c4ccccc43)[C@@H]2C)cc1` reads -1.61.
As to `C=C(C(=O)CC[C@H](OC(=O)c1cccnc1)c1ccc(OCCO)cc1)C(C)C`, the z-score was -2.35.
Consider `COC(=O)[C@@]1(Cc2ccccc2)[C@H]2c3cc(C(=O)N4CCCC4)n(CCO)c3C[C@H]2CN1C(=O)c1ccccc1`, for which the z-score is -0.892.
On to `C=CCNC(=O)[C@H]1[C@@H]2C(=O)O[C@@H](c3ccccc3)[C@@H](c3ccccc3)N2[C@@H](c2ccc(OCCO)cc2)[C@]12C(=O)N(C(=O)OCCOC)c1ccc(C#CC3=CCCCC3)cc12`, for which the z-score is -0.344.
As to `O=C1C2C=CC(C(O)c3cccc4ccccc34)N(Nc3ccccc3)C2C(=O)N1c1ccccc1` (stereo not given), the z-score is 0.0605.
On to `Cc1ccc(S[C@]2(C(=O)O)CC(=O)N(C3CCCCC3)[C@@H]2c2ccc(CO)cc2)cc1`, for which the z-score is 0.0977.
Turning to `CC(=O)NCCCC[C@@H]1NC(=O)[C@H]2C[C@@H](C(=O)NCCCCCN)[C@@H](c3cccc(OCCO)c3)N2C1=O`, the z-score is 1.18.
Regarding `C=C(CCCC)/C(=C/C[C@@H](OC(=O)c1ccncc1)c1ccccc1OCCO)c1cc(C(=O)OC)ccc1OC`, the z-score is -1.38.
As to `C=CC[C@]1(C(=O)N2CCOCC2)N=C(c2ccc(OCCCO)cc2)O[C@H]1c1ccccc1CN=[N+]=[N-]`, the z-score is -0.574.
Take `C=C(C)[C@@H]1CC=C(C(O)C2C=CC3C(=O)N(C4CCCCC4)C(=O)C3N2Nc2ccc(OC)cc2)CC1` (stereo not given in full): the z-score is -0.0469.
In the case of `CC1(C)[C@@H]2CC(C(O)C3C=CC4C(=O)N(c5ccccc5)C(=O)C4N3Nc3ccccc3F)=C[C@@H]1C2` (stereo not given in full), the z-score is 0.941.
As to `[N-]=[N+]=NCc1ccccc1[C@H]1OC(c2ccc(OCCCO)cc2)=N[C@@]1(Cc1ccccc1N=[N+]=[N-])C(=O)N1CCCCC1`, the z-score is -2.42.
In the case of `CC(C)N1CC=CC23O[C@@H]4C=CCOC(=O)[C@@H]4[C@H]2C(=O)N(CCCCCCO)[C@@H]3C1=O` (stereo not given in full) it was -0.581.
Consider `CN1C(=O)C2C=CC(C(O)C3CCCCC3)N(N(c3ccccc3)c3ccccc3)C2C1=O` (stereo not given), for which the z-score is -1.54.
Consider `CC(C)(C)OC(=O)CC[C@]1(C(=O)O)COC(c2ccc(OCCCO)cc2)=N1`, for which the z-score is -0.249.
The result for `O=C1O[C@H](c2ccccc2)[C@H](c2ccccc2)N2[C@H]1[C@@H](C(=O)N1CCN(c3ncccn3)CC1)[C@]1(C(=O)Nc3ccc(C#CCCO)cc31)[C@H]2c1ccc(OCCO)cc1` reads -0.901.
For the molecule `CN1C(=O)C2C=CC(C(O)c3cccc4ccccc34)N(NC(=O)OC(C)(C)C)C2C1=O` (stereo not given), the z-score is -0.776.
